We go through 98 compounds from PubChem BioAssay AID651558 (National Center for Advancing Translational Sciences (NCATS), 2012).

Molecules are shown by their SMILES. Out of some 1,200 compounds screened, about 480 (40%) were called active. Roughly 29% stayed inconclusive and do not appear here. Calls come from the whole dose curve; as a rule, active = well fitted inhibition curve with a large enough effect; inconclusive = small, poorly fitted or top-dose-only effect; inactive = no such curve, though single readings can be large or run the other way. The list shows a part of the results.
Potency is the fitted concentration of half-maximal effect.

The assay in a line: qHTS Assay to Find Inhibitors of Chronic Active B-Cell Receptor Signaling: Hit Validation in Primary Screen. Note: nearly all actives have a fitted effect of over 75% in size. The conditions noted are these: ABC-DLBCL IkB-luc/CBR ratio luminescence, 4 h; series mostly up to 46.1 µM. An outline of the steps: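 TMD8 ABC-DLBCL cells carrying doxycycline-inducible IkBa-green luciferase fusion and free red luciferase, 0.5% FBS, dosed 46 uM–3 nM with doxycycline for 4 h at 37C. Green/red luminescence ratio normalized to basal and 10 uM MG-132.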
Consider `NC(=S)N=Nc1c(O)n(CCCl)c2ccccc12`, for which the Potency entry is “inactive”.

In the case of `CC(/C=N/NC(=O)c1cc(-c2ccccc2)nc2ccccc12)=C\c1ccco1`, the Potency is 5.8 µM (active).

With `O=C1NC(=O)C(=C2CCCCCC2)S1`, the Potency entry is “inactive”.

As for `O=C(Nc1ncc(Cc2ccc(SC(F)F)cc2)s1)c1ccc(OC(F)F)cc1`, the Potency is 0.651 µM (active). The value for `COc1ccc(-c2nn(-c3ccccc3)cc2/C=N/NC(N)=S)cc1OC` was 20.6 µM (active). The value for `O=C(OCC(=O)c1ccc[nH]1)c1ccc(Cl)c(Cl)c1` was “inactive”; that for `N#CC1=C(N)OC2=C(CCc3ccccc32)C1c1ccccc1` (stereo not drawn) was 2.59 µM (active); that for `Nc1nc(Cl)nc2c1ncn2[C@@H]1O[C@H](CO)[C@@H](O)[C@H]1O` was 0.92 µM (active). As for `COc1cc(Br)cc(/C=C/c2ccc3cccc(O)c3n2)c1O`, the figure is 20.6 µM (active); as for `CCCC1=Nc2cc(C(=O)NC3CCCCC3)ccc2Sc2ccc(C)cc21`, 0.259 µM (active); as for `COC(=O)c1cc(C(=O)N2CCN(c3cccc(Cl)c3)CC2)cc([N+](=O)[O-])c1`, 5.8 µM (active). For the compound `CC1=Nc2cc(C(=O)NCCCOC(C)C)ccc2Sc2ccc(C)cc21`, the Potency was 7.31 µM (active). As for `Cc1csc(NC(=S)NC(=O)c2ccccc2)n1`, the entry is “inactive”; as for `Nc1ccc(C(=O)n2c3ccccc3c3ccccc32)cc1`, 13 µM (active); as for `Cc1cc(C)c2nc(SCC(=O)N3CC(=O)Nc4ccccc43)c(C#N)cc2c1`, 3.66 µM (active). For the compound `CC1=Nc2cc(C(=O)NC3CCCC3)ccc2Sc2ccc(Cl)cc21`, the Potency was 2.59 µM (active). As for `CCOc1ccc(S(=O)(=O)Nc2ccc3oc(C)c(C(=O)OCCOC)c3c2)cc1`, the figure is 8.2 µM (active); as for `CC(=NNC(=O)c1cc(C)nc2ccccc12)c1ccc(N2CCOCC2)cc1`, “inactive”.

With `CC[C@]12c3[nH]c4cc(CCC(=O)N(C)C)ccc4c3CCN1C(=O)[C@@H](CC(=O)NC/C=C(\C)CCC=C(C)C)C[C@@H]2C(=O)N1CCN(C(=O)c2ccco2)CC1`, the Potency entry is “inactive”. The value for `CCN(CC)S(=O)(=O)c1ccc(N/N=C(\C)c2ccc(OC)cc2O)nc1` was “inactive”; that for `Cc1cc(C)nc(SCc2ccc(C(=O)N/N=C/c3cccnc3)cc2)n1` was “inactive”; that for `CCOc1ccc(N(CC(=O)Nc2ccccc2OC)S(=O)(=O)c2ccccc2)cc1` was 5.17 µM (active). As for `N#CC1=C2SCC(O)(c3ccccc3)N2C(=O)CC1c1cccs1` (stereo not drawn), the figure is 13 µM (active); as for `COc1ccc(C2CC(c3ccncc3)=NN2c2ccc(S(N)(=O)=O)cc2)cc1` (stereo not drawn), “inactive”; as for `COc1ccccc1C1C2=C(COC2=O)Nc2cc3c(cc21)OCO3` (stereo not drawn), 1.3 µM (active). As for `CCOc1ccc(NCc2ccccc2OCc2cccc(F)c2)cc1`, the entry is “inactive”; as for `CCCc1nc([N+](=O)[O-])c(S(=O)(=O)c2ccccc2)n1CC(C)C`, 16.4 µM (active); as for `ClC(Cl)(Cl)c1nc2ccccc2n2nncc12`, 18.4 µM (active). As to `Cc1ccc(C2OCC3(CO)COC(c4ccc(C)cc4)N23)cc1` (stereo not drawn), the Potency result was “inactive”. The value for `COc1ccc(/C=N/Nc2nccnc2Cl)c(OC)c1` was 23.1 µM (active); that for `COc1cccc(-c2nnc(Nc3nc4c(F)cccc4s3)o2)c1` was 0.326 µM (active); that for `Cc1cccc(OCCCC(=O)NNC(=O)c2cccc(N(C)C)c2)c1` was “inactive”. The value for `COc1cc2nc(=S)n3[nH]c(CCn4nc(C)cc4C)nc3c2cc1OC` was “inactive”; that for `COc1ccc(/C=N/NC(=O)c2cc3c(OC)ccc(OC)c3[nH]2)cc1O` was 2.31 µM (active); that for `O=S(=O)(Nc1cccc2ncccc12)c1cccs1` was 5.8 µM (active). Take `COc1ccccc1NS(=O)(=O)c1ccc(-c2cnc(C3CC3)o2)cc1`: the Potency entry was “inactive”. The value for `COc1cc(-c2noc(C)c2C#Cc2ccsc2)cc(OC)c1OC` was 8.2 µM (active); that for `Nc1nc(SCc2nc(-c3ccccc3)no2)[nH]c(=O)c1-c1ccccc1` was 20.6 µM (active).

Turning to `Cc1ccccc1N=Nc1c(C)[nH]n(C(N)=S)c1=O`, the Potency result is “inactive”. As for `O=[N+]([O-])c1cc(Cl)c2cccnc2c1O`, the entry is “inactive”; as for `COc1ccc(S(=O)(=O)N2c3ccccc3OCC2C)cc1` (stereo not drawn), 16.4 µM (active). As for `N#C/C(=C\c1cn(Cc2ccc(F)cc2)c2ccccc12)C(=O)NCc1ccco1`, the entry is “inactive”; as for `CCOc1cc(/C=C2\CN(C)C/C(=C\c3ccc(O)c(OCC)c3)C2=O)ccc1O`, 6.51 µM (active). Take `C=CCC(CC(O)COCCC)C(=O)NNC(=S)Nc1ccccc1` (stereo not drawn): the Potency result is “inactive”. The value for `CNc1nc(N)c([N+](=O)[O-])c(NCc2ccccc2)n1` was “inactive”; that for `CCOc1ccc(NC(=O)c2cc(OC)nc3ccccc23)cc1` was 5.17 µM (active); that for `O=C(N/N=C/c1cccs1)c1cc(-c2ccncc2)nc2ccccc12` was 2.59 µM (active). As for `CCC(=O)Nc1nonc1-c1nc2ccccc2n1Cc1cccc2ccccc12`, the figure is 2.91 µM (active); as for `Cc1cc(NC2CCCCC2)nc2ccccc12`, “inactive”.

Regarding `CCN(CC)c1ccc(/C=N/NC(=S)NC)c(O)c1`, the Potency entry is “inactive”. The value for `CCC1=Nc2cc(C(=O)NCc3ccccc3Cl)ccc2Sc2ccc(C)cc21` was 4.61 µM (active); that for `Cc1cc(C)c2ccc(/C=N/O)nc2c1O` was “inactive”. In the case of `CCOC(=O)c1c(C)[nH]c(C(=O)N/N=C/c2ccc(Br)cc2)c1C`, the Potency is 0.92 µM (active).

For the compound `CNC(=O)[C@H]1O[C@@H](n2cnc3c(NCc4cccc(I)c4)nc(Cl)nc32)[C@H](O)[C@@H]1O`, the Potency was 2.31 µM (active). On to `CCc1ccc(/C=N/NC(=O)c2cc(-c3ccncc3)nc3ccccc23)s1`, for which the Potency was 8.2 µM (active).

With `CCC1=Nc2cc(C(=O)NCc3cccnc3)ccc2Sc2ccc(C)cc21`, the Potency is 18.4 µM (active). As for `COC(=O)c1cn(C(=O)c2ccc(OC)cc2)c2ccccc12`, the entry is “inactive”. The value for `Cc1ccc(C(=O)c2cc([N+](=O)[O-])ccc2N2CCCCC2)cc1C` was 6.51 µM (active); that for `NNC(=O)c1[nH]c2ccc(Cl)cc2c1-c1ccccc1` was “inactive”.

As for `Cc1ccc(C(=O)Nc2ncc(Cc3ccc(SC(F)F)cc3)s2)cc1`, the Potency is 1.3 µM (active). The value for `CCN1C(=O)c2cccc3c(NC(=O)c4ccc(OC)c(OC)c4)ccc1c23` was 10.3 µM (active).

As for `COc1cc(C(=O)N/N=C/c2sccc2C)cc(OC)c1OC`, the Potency is 1.46 µM (active). The value for `COc1cc(OC)cc(C(=O)Oc2c(CN3CCOCC3)cc(Cl)c3cccnc23)c1` was “inactive”; that for `Cc1c(C(=O)N/N=C/c2ccc(Cl)cc2)[nH]c2ccc(Cl)cc12` was 0.731 µM (active). Regarding `O=C(COc1ccc(Oc2ccccc2)cc1)NCc1cn2ccccc2n1`, the Potency is 11.6 µM (active). As for `COc1cccc(C(=O)Nc2ccc3c(cc2=O)[C@@H](NC(C)=O)CCc2cc(OC)c(OC)c(OC)c2-3)c1`, the figure is 23.1 µM (active); as for `Cc1cccc(NS(=O)(=O)c2ccc(C3CCCCC3)cc2)n1`, “inactive”; as for `CC[C@]12c3[nH]c4cc(CCC(=O)N(C)C)ccc4c3CCN1C(=O)[C@@H](CC(=O)NCCc1ccccn1)C[C@@H]2C(=O)N1CCN(C(=O)C2CC2)CC1`, “inactive”. The value for `CCOc1ccc(S(=O)(=O)N2c3ccccc3CC2C)cc1` (stereo not drawn) was 14.6 µM (active); that for `COc1cc2c(cc1OC)-c1cc(NC3CCCCCC3)nc(=O)n1CC2` was 9.2 µM (active). The value for `C=CCNC(=S)N/N=C/c1ccc(C(F)(F)F)cc1` was “inactive”. As to `NS(=O)(=O)c1cc(C(=O)OCC(=O)N2CCc3ccccc3C2)ccc1Cl`, the Potency result is “inactive”. Regarding `Cc1nc2ncccn2c1-c1csc(Nc2ccc(N(C)C)cc2)n1`, the Potency was 7.31 µM (active).

Turning to `CCOc1ccc2c(c1)C(C)=CC(C)(C)N2S(=O)(=O)c1ccc(NC(C)=O)cc1`, the Potency was 1.3 µM (active). For `Cc1cccc(C(=O)Oc2ccc(/C=N/O)cc2)c1`, the Potency entry is “inactive”. The value for `COc1ccc(CN2C[C@H]3CCCN3c3cc(Br)ccc3S2(=O)=O)cc1` was 6.51 µM (active). The value for `NNC(=O)c1[nH]c2ccc(Br)cc2c1-c1ccccc1` was “inactive”. On to `CC[C@]1(O)C[C@@H]2CN(CCc3c([nH]c4ccccc34)[C@@](C(=O)OC)(c3cc4c(cc3OC)N(C)[C@H]3[C@@](O)(C(=O)OC)[C@H](OC(C)=O)[C@]5(CC)C=CCN6CC[C@]43[C@@H]65)C2)C1`, for which the Potency is 0.0461 µM (active). For the compound `COc1cc2c(c(OC)c1OC)-c1ccc(OC)c(=O)cc1C(NC(C)=O)CC2` (stereo not drawn), the Potency was 0.206 µM (active).

In the case of `Cc1ccc2[nH]c(C(=O)N/N=C/c3ccccc3C(=O)O)c(-c3ccccc3)c2c1`, the Potency result is “inactive”.

In the case of `CC(=O)Nc1ccc(NS(=O)(=O)c2cc(-c3n[nH]c(=O)c4ccccc34)ccc2C)cc1`, the Potency is 23.1 µM (active).

For `Cc1cc(C)cc(C(=O)N2CC(=O)Nc3ccccc32)c1`, the Potency was 3.66 µM (active). As for `S=C(Nc1ccccc1)c1nc2ccccc2s1`, the entry is “inactive”; as for `COc1ccc(C2=NN(C(C)=O)C(c3cccs3)C2)cc1OC` (stereo not drawn), “inactive”.

For `COc1ccc(OC)c(C2C3=C(COC3=O)Nc3cc4c(cc32)OCO4)c1` (stereo not drawn), the Potency is 0.366 µM (active). Take `COc1cc(OC)cc(C(=O)N/N=C(\C)CC(=O)Nc2ccccn2)c1`: the Potency result was “inactive”. As for `CCOC(=O)Nc1ccc2nc(N3CCCCCC3)sc2c1`, the figure is 20.6 µM (active); as for `COc1ccc(COc2cc(-c3cccc(OC)c3)nc3ccc(N)cc23)cc1`, 2.91 µM (active); as for `CCOc1ccccc1CNS(=O)(=O)c1ccc(-c2cnc(C3CC3)o2)cc1`, 7.31 µM (active). As for `COc1cc(-c2noc(C)c2/C=C/c2ccc(N)cc2)cc(OC)c1OC`, the figure is 1.3 µM (active). On to `Cc1ccc(CNC(=O)Cc2ccc(-n3c(=O)[nH]c4ccsc4c3=O)cc2)cc1`, for which the Potency is 4.11 µM (active).

Take `CN(C)NC(=S)NC(=O)C12CC3CC(CC(C3)C1)C2`: the Potency result is “inactive”. The value for `CCOc1ccccc1NC(=O)Cn1nnc(C(=O)NCc2cccs2)c1N` was 2.59 µM (active); that for `N#Cc1ccccc1NC(=O)c1cccc(COc2ccc(Cl)cc2Cl)c1` was “inactive”; that for `COc1ccc(C(=O)Nc2ccc(-n3nncc3-c3ccc(OC)c(OC)c3)cc2)cc1` was 2.06 µM (active). As for `CSc1nc(N(C)NC(=O)c2ccc(Cl)cc2)c2ccccc2n1`, the entry is “inactive”; as for `CC1=Nc2cc(C(=O)NCC3CCCO3)ccc2Sc2ccc(C)cc21` (stereo not drawn), 7.31 µM (active).

For the compound `Cc1onc(-c2ccccc2)c1C(=O)Nc1cc(C(F)(F)F)ccc1N1CCOCC1`, the Potency was 20.6 µM (active).
